In PubChem BioAssay AID485270 (The Scripps Research Institute Molecular Screening Center, 2010):
Screen size: about 330,000 compounds; about 5,800 (1.8%) were called active. This excerpt belongs to a sample that is enriched for actives. Values without a mark were called inactive. Rule as the data show it: active = inhibition mostly above about 38% (no sharp cut-off); inactive = mostly below about 40%.

molecular target: Orexin/Hypocretin receptor type 1 (Homo sapiens) (UniProt O43613); experiment: antagonists of human orexin 1 receptor (OX1R) (AID 485270); conditions: OX1R-expressing cells, FRET antagonist read-out; at 6.6 µM; stronger effect = higher value;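 also: 0% = agonist challenge alone and 100% = reference antagonist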
Sequence (O43613 whole entry, looked up): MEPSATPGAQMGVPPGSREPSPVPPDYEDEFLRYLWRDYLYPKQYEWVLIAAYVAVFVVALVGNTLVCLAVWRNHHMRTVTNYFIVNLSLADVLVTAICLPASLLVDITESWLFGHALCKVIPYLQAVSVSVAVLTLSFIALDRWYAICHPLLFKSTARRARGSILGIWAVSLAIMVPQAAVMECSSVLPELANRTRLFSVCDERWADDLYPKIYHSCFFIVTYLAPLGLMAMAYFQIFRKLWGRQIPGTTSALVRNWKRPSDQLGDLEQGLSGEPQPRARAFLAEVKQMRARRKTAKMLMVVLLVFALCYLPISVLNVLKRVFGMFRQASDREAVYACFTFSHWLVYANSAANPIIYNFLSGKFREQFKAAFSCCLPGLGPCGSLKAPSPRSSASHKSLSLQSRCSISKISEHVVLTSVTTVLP

Compound	inhibition
O=C(OCCN1C(=O)c2ccccc2C1=O)[C@@H]1CC(O)CN1S(=O)(=O)c1ccccc1[N+](=O)[O-] (some centres not stated)	7.02%
Cc1cccc([C@H]2[C@@H]3C=CC[C@@H](C)[C@@H]3C(=O)N2Cc2ccccc2)c1	23.4%
COc1ccc2nc3n(c(=O)c2c1)-c1ccc(Cl)cc1C(=O)NC3Cc1ccccc1 (configuration not stated)	7.22%
O=C(NCCC1CCCCN1S(=O)(=O)c1cccs1)C(=O)Nc1ccc(F)cc1F (configuration not stated)	12.6%
C=CCn1c(SCc2cc(C(=O)OC)c(C)o2)nnc1-c1ccncc1	18.3%
COc1ccc(C(CNC(=O)c2ccc(S(=O)(=O)Nc3ccccc3C)cc2)N2CCOCC2)cc1 (configuration not stated)	8.1%
O=C(N/N=C/c1cc(Cl)cc([N+](=O)[O-])c1O)C(O)(c1ccccc1)c1ccccc1	54.6% (active)
CC(C#N)OC(=O)c1cccnc1SCC(=O)Nc1ccc2c(c1)OCO2 (configuration not stated)	8.21%
COc1ccc(/C(O)=C2/C(=O)C(=O)N(CCCN(C)C)C2c2ccccc2)cc1OC (configuration not stated)	4.51%
Cc1cccc(NC(=O)c2ccc(S(=O)(=O)N(C)c3ccccc3)cc2)n1	9.18%
CCC1CCCCN1C(=S)NC(=O)c1ccco1 (configuration not stated)	0.14%
Cc1ccc(C(=O)Nc2ccc3c(c2)OCCO3)cc1S(=O)(=O)N1CCOCC1	1.11%
O=[N+]([O-])c1cccc2ncccc12	22.2%
O=C1CCC/C=C\C[C@@H](CC(=O)N(CCO)Cc2ccccc2)C(=O)NCCO1	3.3%
CC(=O)c1ccc(OC(=O)N2CCOCC2)cc1	0.24%
CC(=O)c1cccc(NC(=O)C2CCCN2S(=O)(=O)c2cccc3nsnc23)c1 (configuration not stated)	110% (active)
COc1ccc(-c2nc(CS(=O)CC(=O)NCc3ccccn3)c(C)o2)cc1 (configuration not stated)	1.65%
COc1ccc(CNC(=O)COC(=O)c2sccc2C)cc1OC	3.49%
O=C(NCc1ccccc1Cl)C1CCCN1S(=O)(=O)c1ccc(F)cc1 (configuration not stated)	2.31%
CCOc1cc(/C=N/NC(=O)c2cccc(S(=O)(=O)N3CCOCC3)c2)ccc1OCC(=O)N(C)C	10%
CCOCCCNC(=O)c1cc2c(=O)n3ccccc3nc2s1	32.8%

Compound	inhibition
COc1ccc(CCNC(=O)Cn2c(=O)n(CC3CCCO3)c(=O)c3ccccc32)cc1OC (configuration not stated)	7.5%
O=C(Nc1cccc2cccnc12)c1cccc(Cl)c1	61.5% (active)
COC(=O)[C@]1(Cc2ccccc2)N[C@H](CN(C)S(=O)(=O)c2ccc(F)cc2)[C@@H]2C(=O)N(Cc3ccccc3)C(=O)[C@@H]21	15.4%
C/C=C/c1ccc(OCC(=O)NNC(=O)CN(C)S(=O)(=O)c2ccc(C)cc2)c(OC)c1	0.57%
CC(C)N(Cc1ccccc1)C(=O)COC(=O)c1ccccc1SCC(=O)N1CCCC1	60.6% (active)
CC(=O)c1ccc(NC(=O)CSc2nc3ccccc3c(=O)n2CCCN2CCOCC2)cc1	3.62%
Cc1cccc(NS(=O)(=O)c2ccc(C)c(C(=O)NCc3cccnc3)c2)c1	6.94%
CC(OC(=O)c1c(F)cccc1F)C(=O)NCCC1=CCCCC1 (configuration not stated)	6.17%
CCC(=O)N(Cc1cc2cc(OC)ccc2[nH]c1=O)c1ccccc1C	4.09%
Cn1nccc1C(=O)NC1CCCc2c1cnn2-c1ccccc1F (configuration not stated)	26.4%
Cc1ccc2nsnc2c1S(=O)(=O)N1CCCC1C(=O)O (configuration not stated)	30.4%
O=C(CCc1ccc(S(=O)(=O)N2CCOCC2)cc1)OCC(=O)c1ccc(Br)cc1	4.77%
CN1CCN(c2ccc(S(=O)(=O)Nc3ccccc3)cc2[N+](=O)[O-])CC1	27.9%
O=C(c1cnccn1)N1CCN(S(=O)(=O)c2cccc(Cl)c2)CC1	4.72%
Cc1ccc(-c2cccc([C@H]3[C@@H]4C=CC[C@@H](C)[C@@H]4C(=O)N3Cc3ccccc3)c2)cc1	5.7%
O=C(CCCN1C(=O)c2cccc3cccc(c23)C1=O)N1CCN(Cc2ccc3c(c2)OCO3)CC1	52.3%
Cn1nnnc1SCC(=O)Nc1cccc(S(=O)(=O)N2CCCCC2)c1	12%
Cc1ccnc(-n2sc3ccccc3c2=O)n1	15.6%
O=C(O[C@@H]1[C@H](Cc2ccccc2)NS(=O)(=O)[C@H]2C[C@@H]3C=C[C@]12O3)c1ccccc1Br	52.4% (active)
CCCCN(CC)C(=S)Nc1ccc2nc3n(c(=O)c2c1)CCCCC3	5.73%
O=C(CSc1ncnc2sccc12)NC1CCS(=O)(=O)C1 (configuration not stated)	4.8%

Compound	inhibition
CSc1ncccc1C(=O)Nc1cccc(S(=O)(=O)N2CCOCC2)c1	9.4%
CC(=O)c1c(C)[nH]c(C(=O)COC(=O)c2cccs2)c1C	15%
O=C(NC(Nc1nc2ccc([N+](=O)[O-])cc2s1)(C(F)(F)F)C(F)(F)F)c1ccccc1	89.4% (active)
O=C(CC1SCCNC1=O)Nc1ccc(Cl)c(Cl)c1 (configuration not stated)	10.1%
COc1ccc(/C=C2\SC(=O)N(CCC(=O)NCCCn3ccnc3)C2=O)cc1	33.5%
CN(C)C(=O)CCc1ccc2c3c([nH]c2c1)[C@]1(CCC2CCCC2)[C@@H](C(=O)N2CCOCC2)C[C@H](CC(=O)NCc2ccco2)C(=O)N1CC3	5.29%
COc1cc(SC)ccc1C(=O)NNC(=O)C1COc2ccccc2O1 (configuration not stated)	9.65%
Cc1cc2nc3c(=O)n(Cc4ccccc4)c(=O)[nH]c3nc2cc1N	14.8%
Oc1ccc(N=Cc2c(O)ccc3ccccc23)cc1	54.4% (active)
COc1ccc(CNC(=O)C[C@H]2C[C@H](C(=O)N3CCOCC3)[C@@]3(C)c4[nH]c5cc(CCC(=O)N(C)C)ccc5c4CCN3C2=O)cc1OC	1.77%
CC(=O)O[C@H]1c2ccccc2-c2ccccc2[C@@H]1OC(C)=O	1.8%
Cc1ccc(S(=O)(=O)N2CCN(C(=O)Cn3c(=O)cnc4ccccc43)CC2)c(C)c1	16.2%
Cc1cc[n+](-c2[nH]c(=O)sc2/C=N/NC(=O)c2ccccc2[O-])cc1C	67.1% (active)
COc1ccc(NC(=O)CN2C(=O)CSc3ccc(S(=O)(=O)N4CCC(C)CC4)cc32)cc1	3.75%
CCOC(=O)C1CCN(CC(=O)Nc2ccc(OC)c(S(=O)(=O)N3CCCCC3)c2)CC1	7.12%
CC(=O)N(O)CCCCCNC(=O)CCC(=O)N(O)CCCCCNC(=O)CCC(=O)N(O)CCCCCNC(=O)CCC(=O)O	3.94%
O=C(CNC(=O)Cc1ccccc1)N=Nc1c(O)[nH]c2ccc(Br)cc12	8.32%
C=CC[C@@H](Cc1ccc(F)cc1)C(=O)OC[C@H]1CCCN1C(=O)[C@H](CC=C)CC(=O)N(CCO)Cc1ccccc1	5.09%
Cc1cc(NC(=O)CSc2nnnn2-c2ccc(F)cc2)no1	10.1%
CCOC(=O)C(C)Oc1cccc2c(=O)n(CC(=O)NCCc3ccc(OC)c(OC)c3)ccc12 (configuration not stated)	37% (active)
CN(CC(=O)NCCc1ccc(S(N)(=O)=O)cc1)CC(=O)Nc1ccc(F)c(F)c1F	-2.07%

Compound	inhibition
CCC(C(=O)NCc1ccc(OC)cc1)n1nc(C)n2c(cc3occc32)c1=O (configuration not stated)	9.82%
COc1cc(S(=O)(=O)N2CCN(C(=O)C3CC3)CC2)ccc1NC(C)=O	10.5%
Cc1cc(NC(=O)CN2C(=O)NC(CC(C)C)C2=O)no1 (configuration not stated)	4.3%
O=C(CCS(=O)(=O)c1cccc2nonc12)NCCc1ccccc1Cl	40.5%
CCOCN(C(=O)Cn1c(C(C)O)nc2ccccc21)c1c(C)cccc1CC (configuration not stated)	24%
O=C(Nc1ccccc1Cl)/C(Cl)=C(\Cl)S(=O)c1ccccc1 (configuration not stated)	87.9% (active)
Cc1ccc2c(c1)c1ncn(Cc3ccc(F)cc3)c(=O)c1n2C	8.56%
CCOc1cc(-c2cc(-c3ccc(NC(C)=O)cc3)nc(N)c2C#N)ccc1O	25.9%
Cc1ccc2cccc(O)c2[n+]1[O-]	53.1% (active)
CCOC(=O)C(C)Oc1cccc2c(=O)n(CC(=O)N3CCc4ccccc43)ccc12 (configuration not stated)	12.2%
COc1cccc(/C=N/NC(=O)c2[nH]nc3c2CCc2ccccc2-3)c1O	75.7% (active)
Cc1ccc([C@@H]2CC=C(C(=O)O)[C@H](c3cccc(Cl)c3)N2S(=O)(=O)c2ccc(C)cc2)cc1	82.9% (active)
CCn1c(O)c2ccc(C(=O)N=NC(=O)c3cccnc3)cc2c1O	52.5% (active)
COC(=O)CNC(=O)c1ccc2c(c1)S(=O)(=O)c1ccccc1C2=O	172% (active)
COc1ccccc1CNC(=O)C1CCCN(S(=O)(=O)c2cccc3cccnc23)C1 (configuration not stated)	11.7%
COc1ccc(C(=O)OCc2cc(=O)n3ccsc3n2)cc1F	3.7%
CC(C)(C)OC(=O)C[C@@H]1C/C=C\C[C@@H](CC(=O)NCCO)C(=O)N[C@H](Cc2c[nH]c3ccccc23)COC1=O	3.99%
O=C(CSc1nc2ccccc2c(=O)n1-c1ccccc1F)N1CCOCC1	16.2%
CS(=O)(=O)c1ccccc1C(=O)Nc1ccc2sccc2c1	11.8%
